aSyn yeast inh: rescues yeast growth from alpha-synuclein toxicity | Yeast expressing alpha-synuclein, growth rescue, BacTiter-Glo, 24 h | Potency, µM (highest dose often 46.1 µM), most hits filed as activators | actives 0.14% (n = 370,000); note: nearly all actives have a fitted effect of over 65% in size
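Rescue of yeast growth: cells expressing toxic alpha-synuclein, induced in galactose at OD600 0.02, incubated with compound 24 h at 30 C. ATP luminescence quantified growth; inhibitors of toxicity appear as activators.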
Abeta rescue: A-beta toxicity reversal in yeast | yeast expressing A-beta42, growth rescue, OD600, 48 h; response scale: 0% DMSO, 100% iron-clioquinol control | Potency, µM (titrated, usually from 46.1 µM), actives largely listed as activators | actives 0.063% (n = 410,000) | AID 1347071; note: nearly all actives have a fitted effect of over 55% in size
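Yeast A-beta toxicity model in growth medium with pinned compounds, 48 h at 30 C; growth read as absorbance at 600 nm. Normalized to FeCl3/clioquinol equimolar mix (positive) and DMSO (negative).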
Mito fusion yeast: mitochondrial division inhibition or fusion activation; actives 0.23% (n = 320,000); S. cerevisiae fusion-defective mutant growth rescue, CellTiterGlo 48 h; Potency, µM (series often up to 46.1 µM), hits mostly activators; note: nearly all actives have a fitted effect of over 45% in size
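S. cerevisiae fusion-defective temperature-sensitive mutants (e.g. fzo1-1, mgm1-5) grown 48 h at 37C in YPEG (ethanol/glycerol non-fermentable) medium with 23 nl compound per well; growth rescue read as CellTiterGlo luminescence.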
TDP-43 yeast inh: TDP-43 toxicity inhibition in yeast. Potency, µM (highest dose often 46.1 µM), hits mostly activators. TDP-43 expressing yeast growth rescue, BacTiter-Glo, 24 h. AID 652104. actives 1.8% (n = 410,000); note: nearly all actives have a fitted effect of over 50% in size
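Cell-based yeast growth screen: TDP-43 expression induced in galactose, inoculum OD600=0.02 after raffinose pregrowth to mid-log. Read-out BacTiter-Glo luminescence at 24 hr, 30 deg C; inhibition of toxicity seen as signal increase.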
FUS suppressor: FUS proteinopathy suppression in yeast; actives 0.24% (n = 390,000); Potency, µM (series often up to 76.6 µM), actives largely listed as activators; S. cerevisiae FUS-expressing, growth rescue, OD600, 24 h; note: nearly all actives have a fitted effect of over 55% in size
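Galactose (2%) drives FUS expression in yeast precultured in raffinose; seeding density OD 0.005. Test compounds incubated 24hr at 30C and 99% humidity before absorbance at 600 nm was measured.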
Large screens that a line does not name were inactive. The list is not random: actives were taken first. Their share in the collection is about 2.2%. Calls come from the whole dose curve; as a rule, active = well fitted curve in the direction sought with a large enough effect; inconclusive = small, poorly fitted or top-dose-only effect, or another doubt; inactive = no such curve, though single readings can be large; an effect the other way counts as inactive or inconclusive.

C=C1CC(COc2cc(=O)oc3ccccc23)(c2ccccc2)OC1=O (stereo not drawn)	none (no result: Mito fusion yeast, FUS suppressor)
COc1cc(NC(=O)C2CC(c3c(F)cccc3Cl)=NO2)cc(OC)c1OC (stereo not drawn)	none
CC(C)CC(=O)NC(=S)Nc1ccc(N2CCN(C(=O)c3cccs3)CC2)cc1	TDP-43 yeast inh 17.8µM
O=C(COCc1cc(-c2cccs2)on1)N1CCN(c2ccc(F)cc2)CC1	TDP-43 yeast inh 15.8µM (no result: aSyn yeast inh, Mito fusion yeast)
Fc1ccc(-c2ccnc3nc(N4CCN(c5ccccc5)CC4)nn23)cc1	none (no result: aSyn yeast inh)
Cc1ccc(NC(=O)c2cc3c(=O)n(Cc4cccnc4)ccc3nc2C)cc1F	none (no result: aSyn yeast inh, Mito fusion yeast)
Brc1ccc[n+](CCC2CCCCC2)c1	none (no result: Abeta rescue, Mito fusion yeast, TDP-43 yeast inh, FUS suppressor)
O=C1N[C@@H](Cc2ccccc2)COC(=O)[C@H](Cc2ccc(F)cc2)CC/C=C/C[C@H]1CC(=O)N(CCO)Cc1ccccc1	FUS suppressor 22µM (no result: Mito fusion yeast)
CCOC(=O)c1c(NC(=O)c2cc(-c3ccc(Cl)cc3)on2)sc(C)c1C	none (no result: aSyn yeast inh, Mito fusion yeast)
COc1ccc(-c2csc(Nc3ccccc3)n2)cc1	Abeta rescue inconclusive, TDP-43 yeast inh 10µM
CC(C)C(=O)Nc1ccc(N2CCN(C(=O)c3cccs3)CC2)cc1	none
C[C@H]([C@@H](N)C(=O)N[C@@H](C(=O)O)[C@@H]1O[C@H](n2ccc(=O)[nH]c2=O)[C@@H](O)[C@H]1O)[C@@H](O)c1ccc(O)cn1	Abeta rescue inconclusive, TDP-43 yeast inh 4.5µM
COc1ccccc1C(=O)OCc1cc(=O)n2nc(C3CCCCC3)sc2n1	none (no result: aSyn yeast inh, Mito fusion yeast)
CCc1ccccc1N1C(=O)N(Cc2cc(=O)n3ccccc3n2)c2ccccc2S1(=O)=O	TDP-43 yeast inh 11.2µM, FUS suppressor 31.6µM (no result: aSyn yeast inh, Mito fusion yeast)
CCOc1ccc(NC(=O)c2cc(S(=O)(=O)NC3CCCCCC3)ccc2F)cc1	TDP-43 yeast inh 12.6µM (no result: aSyn yeast inh, Mito fusion yeast)
N/C(=N\OC(=O)c1ccccc1Cl)c1cccc([N+](=O)[O-])c1	TDP-43 yeast inh 11µM
Cc1ccc(C2CC(c3ccc(Cl)cc3)=NNC2=O)cc1 (stereo not drawn)	TDP-43 yeast inh 22.4µM
OC(c1ccc(F)c(F)c1)c1nc(-c2cccc(F)c2)cs1 (stereo not drawn)	TDP-43 yeast inh 22µM (no result: Mito fusion yeast)
CCOc1ccc(/C=C2\SC(=S)NC2=O)cc1OC	none
O=C(Nc1cccc(Nc2ccccc2)c1)c1cnn2c1NC(=C1CC1)C=C2C(F)F	none (no result: Abeta rescue, Mito fusion yeast, TDP-43 yeast inh, FUS suppressor)
Cc1ccn2c(=O)nc(SCC(=O)Nc3cccc4ccccc34)nc2c1	FUS suppressor 22µM
COC(=O)/C=C1\OC(C2CC2)c2ccccc21 (stereo not drawn)	TDP-43 yeast inh 28.2µM (no result: Mito fusion yeast)
Cc1ccc(NS(=O)(=O)c2ccc(-c3cc(C)no3)cc2)c(Br)c1	TDP-43 yeast inh 22µM (no result: aSyn yeast inh, Mito fusion yeast)
COc1ccc(N2CCN(S(=O)(=O)CCNC(=O)c3c(F)cccc3Cl)CC2)cc1	none (no result: aSyn yeast inh, Mito fusion yeast)
O=C(Nc1nc(-c2cc3ccccc3oc2=O)cs1)c1ccco1	TDP-43 yeast inh 3.5µM
S=c1[nH]nc(Cc2c[nH]c3ccccc23)o1	none
O=C(CCC(=O)c1cccs1)OCc1ccc([N+](=O)[O-])cc1	TDP-43 yeast inh 11.2µM
O=C(CCNS(=O)(=O)c1ccc2c(c1)CCCC(=O)N2)NCc1ccccc1Cl	none (no result: Mito fusion yeast)
N/C(=N\OC(=O)c1ccco1)c1ccc(Br)cc1	TDP-43 yeast inh 14.1µM
COc1ccc(OC)c(CNC(=O)c2c(C)oc3ncn(CC(C)C)c(=O)c23)c1	TDP-43 yeast inh inconclusive (no result: aSyn yeast inh, Mito fusion yeast)
Cc1ccc(C)c(NC(=S)NC(=O)c2cncc(Br)c2)c1	Abeta rescue inconclusive, TDP-43 yeast inh 11µM (no result: Mito fusion yeast)
CC[N+](CC)(CC)CCOc1cccc(OCC[N+](CC)(CC)CC)c1OCC[N+](CC)(CC)CC	none
O=C(Oc1cc(Cl)ccc1Cl)c1ccc(N2CCOCC2)c([N+](=O)[O-])c1	Abeta rescue 5.6µM, TDP-43 yeast inh inconclusive
COc1ccc(NC(=O)C2CCN(c3ccc(Sc4ccc(C)cc4)nn3)CC2)cc1	none (no result: aSyn yeast inh, Mito fusion yeast)
